Sampled rows, rich in hits. Any-hit rate of the full collection: about 3%.
SENP6 inh: SENP6 protease inhibitors, primary screen, biochemical, luminescence, uHTS; Recombinant SENP6 catalytic domain, aminoluciferin luminescence; inhibition, % at 10 µM; actives 1.8% (n = 330,000);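 active = inhibition above about 50% at the single tested dose, limit read from the data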;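 note: plate controls were DMSO wells with enzyme for no effect and DMSO wells lacking enzyme for full effect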
SENP7 block: SENP7 protease inhibitors, primary screen, biochemical, luminescence, uHTS; recombinant SENP7, Z-RLRGG-aminoluciferin luminescence, 40 min; inhibition, % at 5 µM; actives 1.5% (n = 330,000); AID 434973, 2010;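 active = inhibition above about 50% at the single test dose, limit read from the data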;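 note: plate controls were DMSO with enzyme for no effect and no enzyme buffer wells for full effect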
Target sequence (Q9BQF6 706-1050 limits assumed): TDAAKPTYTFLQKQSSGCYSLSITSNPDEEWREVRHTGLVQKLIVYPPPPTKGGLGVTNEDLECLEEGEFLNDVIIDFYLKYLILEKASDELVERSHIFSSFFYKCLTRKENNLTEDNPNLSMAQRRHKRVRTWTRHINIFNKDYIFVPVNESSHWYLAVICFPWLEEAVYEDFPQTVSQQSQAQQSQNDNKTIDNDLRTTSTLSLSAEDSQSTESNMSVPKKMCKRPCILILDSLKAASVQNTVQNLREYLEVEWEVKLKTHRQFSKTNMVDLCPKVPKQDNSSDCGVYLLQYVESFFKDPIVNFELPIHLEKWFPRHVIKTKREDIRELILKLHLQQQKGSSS
PPC-1+TRAIL kill: compounds killing PPC-1 cancer cells with TRAIL present, primary screen, TRAIL potentiator project, ATPLite luminescence, uHTS. PPC-1 cells + TRAIL, ATPLite viability luminescence. cell killing (% activity), % at 4 µM or 5 µM. actives 0.41% (n = 220,000). AID 1443, 2008;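 active = cell killing above 50% in the first pass at 4 µM, then a duplicate retest at 5 µM averaging 50% or more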;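 note: plate controls were cells with TRAIL plus DMSO for no effect and medium-only wells lacking cells for full effect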
SENP8 block-1: SENP8 protease inhibitors, primary screen, biochemical, luminescence; Sentrin-specific protease 8 (Homo sapiens), Q96LD8; purified SENP8, Z-RLRGG-aminoluciferin cleavage; inhibition, % at 10 µM; actives 1.2% (n = 330,000); in the data active = inhibition above about 50%
SENP8 block-2: human SENP8 protease inhibitors, primary screen, biochemical, fluorescence, Nedd8 protein substrate, uHTS | AID 602440, 2012 | recombinant SENP8 | inhibition, % at 20 µM | actives 0.64% (n = 360,000) | Sentrin-specific protease 8 (Homo sapiens), Q96LD8; in the data active = inhibition mostly above about 40%, no sharp cut-off; inactive = mostly below about 27%
C8 TRAIL sens: viability loss with TRAIL in NB7+C8 cells, primary screen, TRAIL sensitizer project, cell-based, ATPlite luminescence; actives 1% (n = 360,000); inhibition (viability loss, TRAIL sensitization), % at 10 µM;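 active = compounds causing at least 50% loss of cell viability in the single-dose screen, relative to plate controls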
SENP8 confirm: SENP8 protease inhibitors, retest, confirmation, biochemical, luminescence, single concentration | actives 40% (n = 6,200) | inhibition, % at 12.5 µM | shares compounds with SENP7 block | Recombinant SENP8, Z-RLRGG-aminoluciferin luminescence, 60 min;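 active = mean inhibition across replicates above about 50%, limit read from the data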
SENP6 conf: SENP6 protease inhibitors, confirmation, biochemical, luminescence, single concentration; recombinant SENP6, Z-RLRGG-aminoluciferin luminescence; shares compounds with SENP7 block; inhibition, % at 12.5 µM; actives 58% (n = 6,200); AID 488915, 2010
SENP7 conf: SENP7 protease inhibitors, retest, confirmation, biochemical, luminescence, single concentration; actives 69% (n = 6,200); inhibition, % at 12.5 µM; shares compounds with SENP7 block; recombinant SENP7, Z-RLRGG-aminoluciferin luminescence, 40 min
Casp3 select: caspase-3 protease inhibitors, confirmation, selectivity assay for SENP inhibitor project, biochemical, single concentration; shares compounds with SENP7 block; purified caspase-3, Z-DEVD-aminoluciferin luminescence, 60 min; inhibition, % at 12.5 µM; actives 60% (n = 6,200); AID 488918, 2010;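 active = mean inhibition above about 50%, limit read from the data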;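 note: plate controls were enzyme with DMSO for no effect and wells without caspase-3 for full effect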
Target sequence (P42574 28-227 limits assumed): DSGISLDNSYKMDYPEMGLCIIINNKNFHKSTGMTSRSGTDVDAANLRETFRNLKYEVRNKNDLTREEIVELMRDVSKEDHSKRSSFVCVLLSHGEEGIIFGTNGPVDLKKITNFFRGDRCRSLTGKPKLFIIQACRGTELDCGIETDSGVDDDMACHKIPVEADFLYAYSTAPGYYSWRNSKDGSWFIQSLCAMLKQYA
SENP luc ctr: luminescence interference (SENP counter-screen); shares compounds with SENP7 block; Pre-incubated SENP8/Z-RLRGG-aminoluciferin, luciferase luminescence interference; inhibition, % at 12.5 µM; actives 39% (n = 6,200);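 active = mean inhibition above about 50% when retested at one dose, limit read from the data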;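 note: plate controls were DMSO wells with completed reaction for no effect and substrate without enzyme for full effect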
The depositor's hits bear a star.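 Rule for the calls, unless noted: active = mean inhibition above about 50% in the one-dose retest (limit read from the data); inactive = the rest.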

`COc1cc(OC)cc(-c2nc3cc(C)ccc3o2)c1` gave SENP6 inh 97.0*, SENP7 block 98.4*, PPC-1+TRAIL kill 28.7, SENP8 block-1 94.5*, SENP8 block-2 -39.4, C8 TRAIL sens 25.7, SENP8 confirm 95.4*, SENP6 conf 97.4*, SENP7 conf 101.1*, Casp3 select 94.4* and SENP luc ctr 93.2*.
For Cc1ccnc(NC(=O)/C=C/c2cccs2)c1 the results were SENP6 inh 86.0*, SENP7 block 67.2*, PPC-1+TRAIL kill 67.5*, SENP8 block-1 57.0*, SENP8 block-2 -7.3, C8 TRAIL sens 79.2*, SENP8 confirm 71.4*, SENP6 conf 70.6*, SENP7 conf 90.8*, Casp3 select 82.8* and SENP luc ctr 46.7.
`Cc1ccc(/C(N)=N/OC(=O)CCC2CCCCC2)cc1` gave SENP6 inh -13.0, SENP7 block 1.1, PPC-1+TRAIL kill 10.7, SENP8 block-1 -8.7, SENP8 block-2 8.1 and C8 TRAIL sens 2.1.
For O=C1c2ccccc2C(=O)N1CCSc1ccccc1 the results were SENP6 inh 60.5*, SENP7 block 41.3, PPC-1+TRAIL kill -16.1, SENP8 block-1 8.2, SENP8 block-2 20.4, C8 TRAIL sens 6.3, SENP8 confirm 26.0, SENP6 conf 25.4, SENP7 conf 71.9*, Casp3 select 50.0 and SENP luc ctr 47.9.
Screening Cc1cccc(NC(=O)c2onc3c2CCCC3)n1 returned SENP6 inh 95.3*, SENP7 block 97.0*, PPC-1+TRAIL kill 80.8*, SENP8 block-1 93.0*, SENP8 block-2 3.5, C8 TRAIL sens 86.1*, SENP8 confirm 96.4*, SENP6 conf 97.6*, SENP7 conf 102.0*, Casp3 select 97.5* and SENP luc ctr 95.5*.
For Cc1ccc(/C=N/NC(=O)c2ccncc2)cc1 the results were SENP6 inh -18.6, SENP7 block -13.6, SENP8 block-1 -12.2, SENP8 block-2 25.5 and C8 TRAIL sens 0.5.
`Cc1ccc(C(=O)CC(=O)c2ccccc2)cc1` gave SENP6 inh 74.7*, SENP7 block 66.2*, SENP8 block-1 69.6*, SENP8 block-2 20.5, C8 TRAIL sens 0.4, SENP8 confirm -4.0, SENP6 conf 65.5*, SENP7 conf 91.3*, Casp3 select 50.5* and SENP luc ctr 44.3.
`COc1cc(OC)cc(C(=O)O/N=C(\N)c2ccccn2)c1` gave SENP6 inh -4.2, SENP7 block -2.5, PPC-1+TRAIL kill 10.2, SENP8 block-1 -1.6, SENP8 block-2 7.6 and C8 TRAIL sens 31.2.
Screening CC1CCN(C(=O)COc2ccc(S(=O)(=O)N3CCOCC3)cc2)CC1 returned SENP6 inh -21.1, SENP7 block -9.0, SENP8 block-1 -7.6, SENP8 block-2 -4.9 and C8 TRAIL sens 28.6.
For O=c1[nH]c(/C=C/c2cccc3ccccc23)nc2ccccc12 the results were SENP6 inh -8.0, SENP7 block -1.7, PPC-1+TRAIL kill -4.1, SENP8 block-1 -10.6, SENP8 block-2 -432.0 and C8 TRAIL sens -1.8.
For COc1ccc(/C=N/Nc2ccc(C(=O)O)cc2)cc1Br the results were SENP6 inh 95.0*, SENP7 block 100.1*, PPC-1+TRAIL kill 5.9, SENP8 block-1 97.2*, SENP8 block-2 -330.3, C8 TRAIL sens 1.1, SENP8 confirm 98.9*, SENP6 conf 99.5*, SENP7 conf 102.0*, Casp3 select 97.9* and SENP luc ctr 97.8*.
Screening Cc1cc(C)c2oc(-c3cccc(N)c3)nc2c1 returned SENP6 inh 33.8, SENP7 block 21.1, SENP8 block-1 7.1, SENP8 block-2 -446.5 and C8 TRAIL sens 15.6.
Screening CCCSc1nnc(CSc2nc3nc(C)cc(C)n3n2)o1 returned SENP6 inh -13.6, SENP7 block -5.5, PPC-1+TRAIL kill 2.9, SENP8 block-1 -1.6, SENP8 block-2 8.4 and C8 TRAIL sens -2.8.
`N/C(=N\OC(=O)c1ccc(F)cc1)c1ccccc1` gave SENP6 inh 96.7*, SENP7 block 98.3*, PPC-1+TRAIL kill 6.2, SENP8 block-1 90.5*, SENP8 block-2 16.4, C8 TRAIL sens 1.0, SENP8 confirm 95.5*, SENP6 conf 96.4*, SENP7 conf 101.8*, Casp3 select 97.3* and SENP luc ctr 94.3*.
Screening Cc1oc(C(C)(C)C)cc1C(=O)Nc1ccc(C(=O)O)cc1 returned SENP6 inh 9.1, SENP7 block 10.3, PPC-1+TRAIL kill -9.5, SENP8 block-1 3.5, SENP8 block-2 28.0 and C8 TRAIL sens 4.7.
Screening Cn1c(NCc2ccccc2)nc2cc(-c3ccccc3)sc2c1=O returned SENP8 block-2 -99.7 and C8 TRAIL sens 3.3.
Screening Cc1ccc(Cl)cc1NC1=C/C(=N\S(=O)(=O)c2cccs2)c2ccccc2C1=O returned SENP6 inh 75.3*, SENP7 block 75.7*, PPC-1+TRAIL kill -6.9, SENP8 block-1 77.7*, SENP8 block-2 84.6*, C8 TRAIL sens 92.0*, SENP8 confirm 82.0*, SENP6 conf 95.5*, SENP7 conf 76.8*, Casp3 select 85.4* and SENP luc ctr -0.3.
COc1ccc2nc(SC(C)C(=O)NC3CCCC3)[nH]c2c1 (configuration not stated) was read as SENP6 inh -6.1, SENP7 block 6.5, SENP8 block-1 -5.5, SENP8 block-2 4.1 and C8 TRAIL sens -16.4.
Screening O=C(Cc1ccccc1)Nc1nc(=O)c2ccccc2s1 returned SENP6 inh -4.3, SENP7 block -0.7, PPC-1+TRAIL kill 14.9, SENP8 block-1 -5.7, SENP8 block-2 22.1 and C8 TRAIL sens 0.9.

High-throughput results from PubChem BioAssay.
